Sampled rows, rich in hits. Any-hit rate of the full collection: about 5.2%.
Sfp inh – qHTS Assay for Inhibitors of Bacillus subtilis Sfp phosphopantetheinyl transferase (PPTase); Potency, µM, for the others: largest response in the series, negative = inhibition, actives largely listed as inhibitors; AID 1490, 2009; Biochemical Sfp PPTase activity, qHTS; 4'-phosphopantetheinyl transferase ffp (Bacillus subtilis), Q9F4F7; hit rate 3.5% among 310,000;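 also: the enzyme is Sfp with the accession as filed and its product quenches rhodamine fluorescence; potency is read from the fitted curve at half-maximal effect; 0% = enzyme reaction without inhibitor and -100% = no enzyme wells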
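Buffer: 50 mM Hepes-Na pH 7.6, 10 mM MgCl2, 0.01% Nonidet P-40, 0.01% BSA. Enzyme 15 nM, pre-exposed to compound 15 min; substrates then added and fluorescence change tracked over 30 min.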
Tau fibril ThT – qHTS for Inhibitors of Tau Fibril Formation, Thioflavin T Binding | AID 1460, 2008 | recombinant tau K18 P301L, heparin-induced fibrillization, ThT fluorescence | Microtubule-associated protein tau (Homo sapiens), P10636 | hit rate 2.1% among 270,000 | Potency, µM (highest dose often 57.4 µM), inactives show at the top dose activity, negative = inhibition, usual class: inhibitors; also: potency is read from the fitted curve at half-maximal effect; nearly all actives have a fitted effect of over 55% in size
Target sequence (P10636 561-689 P618L limits assumed): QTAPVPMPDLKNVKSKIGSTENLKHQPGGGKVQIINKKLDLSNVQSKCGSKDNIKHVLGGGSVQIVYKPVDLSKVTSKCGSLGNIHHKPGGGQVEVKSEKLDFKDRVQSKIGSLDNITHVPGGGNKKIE
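Aggregation was driven by heparin (20 uM final) acting on recombinant tau […] bearing P301L in 100 mM sodium acetate pH 7; fibrils were detected with Thioflavin T.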
Coupling enz – qHTS Assay for Inhibitors of Fructose-1,6-bisphosphate Aldolase from Giardia Lamblia: Coupling assay counterscreen. coupling enzyme system counterscreen, AmpLite Red fluorescence. activity change, negative = inhibition, % at 58.2 µM, hits read low. hit rate 0.67% among 290,000; in the data active = activity change below about -30%
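Activity here indicates interference with the coupling reaction, not aldolase inhibition. Compounds at 57.5 uM final met coupling enzymes for 10 min at RT; substrate and AmpLite Red detection followed, with a 525/598 nm fluorescence read after 20 min.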
Tau fluor cs – Counterscreen qHTS for Inhibitors of Tau Fibril Formation, Fluorescence Polarization. tau K18 P301L (four-repeat tau fragment) Alexa594 fluorescence, heparin fibrillization. Potency, µM (doses to about 57.7 µM), for the others: top-dose activity change, negative = decrease. hit rate 0.93% among 280,000. AID 1463, 2008; also: potency is read from the fitted curve at half-maximal effect; nearly all actives have a fitted effect of over 55% in size
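Human K18 P301L tau (15 uM unlabeled plus 0.24 uM Alexa 594-labeled, final) in 100 mM sodium acetate pH 7 was mixed with compound and 20 uM heparin and incubated 6 hr at 37 C.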
Tau FP inhib – qHTS for Inhibitors of Tau Fibril Formation, Fluorescence Polarization; Microtubule-associated protein tau (Homo sapiens), P10636; K18 P301L tau heparin fibrillization, Alexa594 FP, 6 h; Potency, µM (titrated, usually from 57.7 µM), inactives show top-dose activity, negative = inhibition, actives largely listed as inhibitors; hit rate 0.39% among 280,000; AID 1468, 2008; also: potency is read from the fitted curve at half-maximal effect; nearly all actives have a fitted effect of over 55% in size
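Read-out: fluorescence polarization of Alexa 594-labeled tau (0.24 uM), 555 nm excitation, 632 nm emission. Mixtures held 15 uM unlabeled K18 P301L, compound and 20 uM heparin, pH 7 acetate buffer, incubated 6 hr at 37 C.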
Starred values were filed as active, the others as inactive; ? = inconclusive; . = not tested or not shown; ! = not confirmed by another sample; [ ] = remark or other dose. Unless noted, calls follow the shape of the dose curve; as a rule, active = well fitted curve in the direction sought with a large enough effect; inconclusive = small, poorly fitted or top-dose-only effect, or another doubt; inactive = no such curve, though single readings can be large; an effect the other way counts as inactive or inconclusive. Unless noted, % is scaled to controls: 0 for no effect and ±100 for the full control effect.

SMILES | Sfp inh | Tau fibril ThT | Coupling enz | Tau fluor cs | Tau FP inhib
CC(Cc1ccc(C(C)(C)C)cc1)CN1CCCCC1 (stereo not given) | 4% | . | 1 | . | .
Cc1sc(-n2c(C)cc(C=C3C(=O)NC(=O)NC3=O)c2C)c(C#N)c1C | 50µM* | 2% | -12 | -1% | 1%
COc1ccc2c(c1)c(CCN1CCOCC1)c(C)n2C(=O)c1cccc(Cl)c1Cl | ? | -17% | 0 | -27% | -2%
c1ccc(N2CC[C@@]3(CCCNC3)C2)cc1 | ? | . | 1 | . | .
O=C1C(=O)c2ccccc2-c2ccccc21 | -16% | 3.2µM* | -82* | -22% | ?
C=CCN1C(=O)NC(=O)/C(=C/c2ccc(OC)c(CSc3ccccn3)c2)C1=O | 56µM* | ? | -4 | -7% | -9%
CCCOCCN(C(=O)CCl)c1c(CC)cccc1CC | 14% | . | 0 | . | .
Fc1cccc(CCNCc2ccccn2)c1 | 56µM* | -9% | . | -3% | -6%
O=C(O)CNC(=O)[C@@H](CS)Cc1ccccc1 | 35µM* | . | 4 | . | .
C/C(=N\NC(=O)c1ccccc1O)c1c(O)n(Cc2ccccc2)c(=O)[nH]c1=O | 18% | 14µM* | 13 | ? | 13%
CC(C)CNC(=O)c1c(N)n(Cc2ccc3c(c2)OCO3)c2nc3ccccc3nc12 | -20% | ? | -51* | ? | ?
CN(C)c1ccc(/C=C2/C(=O)NC(=O)N(CCc3ccc(F)cc3)C2=O)cc1 | -23% | ? | 1 | 1% | -10%
O=C1NC(=O)N(Cc2ccccc2)C(=O)/C1=C/N1CCCc2ccccc21 | -26% | 10µM* | 0 | -24% | ?
CCCCCCCCCOc1ccc2[nH]cc(CCN)c2c1 | 50µM* | ? | -1 | 7.9µM*[quencher] | ?
Cc1ccccc1N1C(=O)NC(=O)/C(=C\c2cnn(-c3ccccc3)c2)C1=O | 25µM* | -9% | -2 | 4% | -1%
O=C(Nc1cccc(F)c1)N1CCCC2(CCN(C(=O)Oc3ccccc3)CC2)C1 | 9% | . | -1 | . | .
COc1ccccc1NC(=O)CCn1cnc2onc(-c3ccc(F)cc3)c2c1=O | . | -11% | . | ? | -9%
Cc1ccccc1-n1c(/C=C/c2c(C)[nH]c3ccccc23)nc2ccccc2c1=O | . | ? | . | 4µM*[quencher] | ?
COc1ccc(N/N=C/c2c(O)n(-c3cccc(C)c3)c(=O)[nH]c2=O)cc1 | -27% | ? | 1 | -23% | -13%
C=C1C(=O)O[C@H]2C[C@@H](C)[C@@H]3C=CC(=O)[C@@]3(C)C[C@H]12 | 11% | 18µM* | 6 | -9% | ?
O=C(O)c1ccc(-c2ccc3cc(C45CC6CC(CC(C6)C4)C5)c(O)cc3c2)cc1 | ? | . | -10 | . | .
NC(=O)CSP(=O)(c1ccccc1)c1ccccc1 | 16µM* | 28µM* | 0 | -15% | ?
CC(C)[C@@]1(NC(=O)[C@@H]2C[C@H]3c4cccc5[nH]cc(c45)C[C@@H]3N(C)C2)O[C@@]2(O)[C@H]3CCCN3C(=O)[C@H](Cc3ccccc3)N2C1=O | 8% | ? | -5 | 13µM*[quencher] | 0%
C[N+]1(C)[C@@H]2CC[C@H]1CC(OC(=O)[C@@H](CO)c1ccccc1)C2 (stereo not given in full) | 40µM*! | . | 0 | . | .
Cc1ccc2c(c1)C1(CCN(CCc3nc(-c4ccccc4)oc3C)CC1)OC(=O)N2 | -7% | . | 0 | . | .
SMILES | Sfp inh | Tau fibril ThT | Coupling enz | Tau fluor cs | Tau FP inhib
Clc1ccc([C@@H](OCCN2CCCCC2)c2ccccc2)cc1 | 21% | . | -5 | . | .
CN1CCN2c3ccc(N)cc3CC3(C(=O)NC(=O)NC3=O)C2C1 (stereo not given) | 22µM* | . | -10 | -22% | -12%
C[C@H](NC(=O)[C@@H](N)Cc1ccc(O)cc1)C(=O)NCC(=O)N(C)[C@@H](Cc1ccccc1)C(=O)NCCO | 5% | -2% | . | -11% | -10%
CN1CCN(c2ccc(Cl)cc2N)CC1 | -6% | 2% | 6 | 7% | 10%
C=CCN1C(=O)/C(=C\c2ccc(N3CCOCC3)o2)C(=O)NC1=S | 56µM* | ? | -3 | 0% | -6%
CSc1cccc(NC(=O)C2CCN(C(=O)c3cnn(-c4ccccc4)c3-n3cccc3)CC2)c1 | . | -6% | . | ? | -15%
Cc1cc(C)cc(C(=O)OC2C[C@H]3CC[C@@H](C2)N3C)c1 (stereo not given in full) | 0% | 2% | 4 | 5% | 9%
COc1ccc2c(c1)c(C(=O)O)c(C)n2CC(C)C | 19% | 4% | -4 | -3% | 6%
COc1ccc(N2C(=O)/C(=C/c3ccc(C)o3)C(=O)NC2=S)cc1 | 22µM* | . | 1 | . | .
O=C1Nc2ccc(Br)cc2C(c2ccccc2)=NC1O (stereo not given) | -1% | . | -1 | . | .
C=C1C(=O)O[C@@H]2C[C@@H](C)[C@@H]3C=CC(=O)[C@@]3(C)[C@@H](OC(=O)CC(=O)O[C@H]3[C@@H]4C(=C)C(=O)O[C@@H]4C[C@@H](C)[C@@H]4C=CC(=O)[C@]43C)[C@H]12 | 22µM* | 2.8µM* | 1 | -18% | 8.9µM*
CCCCC/C=C\C/C=C\C/C=C\C/C=C\CCCC(=O)NCCCC(=O)O | ? | ? | -2 | -11% | -16%
COC(=O)C12CC3=CCC4C(=O)N(c5ccccc5)C(=O)C4C3Cc3ccccc3[C@@H]1CNC2=O (stereo not given in full) | -15% | -1% | -1 | -5% | -3%

Screens (PubChem)
